Screening data from PubChem.
PfHsp40 rescue = restores yeast growth despite PfHsp40 toxicity; 340,000 tested, 0.68% active; growth rescue, % at 12.5 µM; S. cerevisiae expressing PfHsp40, growth rescue, ATP luminescence; in the data active = growth rescue above about 28%, passing the limit was not always enough; inconclusive = no clear call, values can overlap the other calls;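 also: yeast W303a lacking pdr1 and pdr3 grown in galactose medium; growth measured after three days at 30 °C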
FadD28 FP inh = M. tuberculosis FadD28 bisubstrate binding inhibition | FadD28 bisubstrate probe binding, fluorescence polarization | inhibition, % at 12.5 µM | 360,000 tested, 0.22% active | AID 588549; in the data active = inhibition above about 8.5%, passing the limit was not always enough; inconclusive = no clear call, values can overlap the other calls
BioA inh = blocks M. tuberculosis BioA enzyme activity | inhibition, % at 9.99 µM | purified M. tuberculosis BioA enzyme, plate reader | 360,000 tested, 0.096% active; in the data active = inhibition above about 40%; inconclusive = no clear call, values can overlap the other calls
Y pestis TopoI = inhibitors of Yersinia pestis topoisomerase I; Y. pestis Topo-I cleavage product accumulation, plate reader; activity, % at 10 µM; 360,000 tested, 0.064% active; AID 504884; in the data active = activity above about 50%, passing the limit was not always enough; inconclusive = no clear call, values can overlap the other calls
PrP UTR inh = inhibition of PrP 5' UTR reporter expression | AID 488862 | cell-based PrP 5' UTR mRNA reporter, plate reader | inhibition, % (no concentration beside the values) | 340,000 tested, 0.35% active; in the data active = inhibition above about 52%; also: 0 = median of the neutral control wells
PrP 5UTR single = prion 5' UTR mRNA inhibition, cherry-pick retest; cell-based prion protein 5' UTR reporter, plate reader; shares compounds with PrP UTR inh; inhibition, % at 2.5 µM; 1,100 tested, 48% active; AID 504592; in the data active = inhibition above about 54%; inconclusive = no clear call, values can overlap the other calls
* hit, by the source's call; ? = inconclusive; . = not tested or not shown. Compounds with a hit are over-represented: about 1.1% of the library has one in this group of screens.

SMILES | PfHsp40 rescue | FadD28 FP inh | BioA inh | Y pestis TopoI | PrP UTR inh | PrP 5UTR single
CCC(C)(C)n1nnnc1C(c1cccs1)N1CCCCC1 (configuration not stated) | -1 | -1 | 3 | -1 | 52* | -5
CO[C@H]1CN(C)C(=O)c2ccc(NC(=O)NC(C)C)cc2OC[C@@H](C)N(CC2CC2)C[C@H]1C | . | . | 1 | . | . | .
CNC(=O)C[C@@H]1CC[C@H]2[C@@H](COc3ccc(NC(=O)Nc4cccc(Cl)c4)cc3C(=O)N2C)O1 | . | . | -1 | . | . | .
C[C@@H]1CN([C@H](C)CO)C(=O)Cc2cc(NS(=O)(=O)c3ccccc3)ccc2O[C@@H]1CN(C)S(=O)(=O)c1ccc(F)cc1 | . | . | -2 | . | . | .
Cn1cc(C2CC(c3ccccc3)=NN2C(=O)c2ccccc2)c2ccccc21 (configuration not stated) | 2 | -3 | -1 | 19 | -2 | .
c1ccc(-c2cn3nc4c(nc3n2)CCCC4)cc1 | -1 | -2 | . | -7 | 67* | 37
COC(=O)c1ccc(CN2C(=O)NC(CC(C)C)C2=O)cc1 (configuration not stated) | 0 | -2 | 4 | -2 | 81* | -1
CC(O)C1C=CC=CC(=O)OC2CC3OC4C5OC5(C)C(O)CC4(COC(=O)C(O)C(C)CCO1)C2(C)C31CO1 (configuration not stated) | . | -1 | . | 0 | 70* | 83*
COc1cc(CN(C)C(=O)C2CCN(S(=O)(=O)c3cccs3)CC2)ccc1OC(F)F | 0 | 1 | 1 | 25 | 5 | .
c1ccn2cc(-c3ccc4c(c3)OCCO4)nc2c1 | -3 | 0 | . | 6 | 40 | .
CCOC(=O)c1cnc(-n2nc(C)cc2C)nc1Nc1ccc(OC)cc1 | 3 | -2 | 0 | 6 | -7 | .
Cc1ccc(-c2cc(C(=O)N/N=C/c3c(C)nn(-c4ccccc4)c3C)[nH]n2)cc1 | 1 | 0 | 0 | -8 | 70* | 88*
CC(C)NC(=O)N(C)C[C@@H]1Oc2ncc(C#CC3CCCCC3)cc2C(=O)N([C@@H](C)CO)C[C@@H]1C | . | . | 0 | . | . | .
CCCS(=O)(=O)N1CCCC(C(=O)NC2CCCC(C)C2C)C1 (configuration not stated) | -1 | 2 | -1 | -3 | 86* | -13
CN(C)c1ccc(C=c2c3ccccc3n3c2c2ccccc2[n+]3C)cc1 | 2 | -6 | . | -56 | 24 | .
CC1CCOC(=O)C=CC=CC(=O)OC2CC3OC4C5OC5(C)C(O)CC4(COC(=O)C1O)C2(C)C31CO1 (configuration not stated) | . | -3 | . | 2 | 82* | 92*
COc1ccc(C2/C(=C(/O)c3ccc(F)cc3)C(=O)C(=O)N2CCCN2CCOCC2)cc1OC (configuration not stated) | 0 | -4 | 0 | 8 | -7 | .
CCOC(=O)c1cnc(Nc2nc3ccccc3o2)nc1C | -3 | 0 | 0 | 3 | 65* | 70*
O=[N+]([O-])c1nn(-c2ccc3c(c2)OCCO3)n(O)c1=Nc1ccccc1 | 0 | 0 | . | -3 | 81* | 78*
COc1ccc(OC)c(N/C=C/C(=O)c2ccccc2)c1 | -1 | 0 | -1 | -5 | 81* | 61*
O=C(CSc1nc2cc(Cl)ccc2o1)NC1CC1 | 0 | -4 | 0 | 3 | -9 | .
C[C@@H]1CN([C@H](C)CO)S(=O)(=O)c2ccc(C3=CCCCC3)cc2O[C@@H]1CN(C)Cc1ccccc1 | . | . | -1 | . | . | .
CC1=CC2OC3CC4OC(=O)C=CC=CC(=O)OCCC(C)C(O)C(=O)OCC2(CC1)C4(C)C31CO1 (configuration not stated) | . | -3 | . | 6 | 94* | 93*
Cc1ccc(NC(=O)CSCC(=O)N2CCN(c3cccc(C(F)(F)F)c3)CC2)cc1 | 41* | -4 | -1 | 18 | -4 | .
C[C@H](CO)N1C[C@H](C)[C@@H](CN(C)S(=O)(=O)c2cn(C)cn2)OCCCC[C@H](C)Oc2ccc(NC(=O)CCCCCC(=O)Nc3ccccc3N)cc2C1=O | . | . | -1 | . | . | .
SMILES | PfHsp40 rescue | FadD28 FP inh | BioA inh | Y pestis TopoI | PrP UTR inh | PrP 5UTR single
Cc1ccc2nc3sc(C(=O)N4CCOCC4)c(N)c3cc2c1 | -1 | -4 | 1 | 6 | 86* | 69*
Nc1ccc2c(c1)-c1ccc(F)cc1C2=O | 4 | -1 | . | -8 | 81* | -2
Cc1nc(-c2ccccn2)nc(N2CCOCC2)c1Cl | 0 | -1 | 0 | 11 | -18 | .
CC(Cc1cccs1)NC(=O)Nc1ccc(Cl)cc1 (configuration not stated) | 1 | -2 | 1 | 18 | -56 | .
CC(C)CCN(C(=S)Nc1cccc(F)c1)C1CCN(C(C)C)CC1 | 1 | -4 | . | -14 | 79* | -19
CCOC(=O)c1ccc(CNC(=O)CCC(=O)O)cc1 | -1 | 0 | -5 | -3 | 67* | -2
O=C(CC(=O)c1cc(Cl)ccc1O)c1ccccc1 | 6 | 1 | -4 | -6 | -40 | .
O=C(Nc1ccc(Cl)cn1)c1cccc(S(=O)(=O)N2CCCCCC2)c1 | . | -2 | 2 | 13 | . | .
Cc1ccc(O)c(C=Nc2cc(C)ccc2O)c1 | -1 | 1 | 0 | -3 | -22 | .
CO[C@H]1CN(C)C(=O)c2cc(NC(=O)Nc3cccc(F)c3)ccc2OC[C@@H](C)N(C(=O)C2CC2)C[C@@H]1C | . | . | 1 | . | . | .
Cc1ccc2nc(-c3ccc4c(c3)OCCO4)cn2c1 | 4 | -2 | 1 | 0 | 89* | 79*
C[C@@H]1CN([C@H](C)CO)C(=O)Cc2cc(NC(=O)Nc3ccc(F)cc3)ccc2O[C@H]1CN(C)S(=O)(=O)c1ccc(F)cc1 | . | . | 2 | . | . | .
Cc1ccc(S(=O)(=O)N(C)c2c(C)ccc(S(=O)(=O)N3CCN(C=O)CC3)c2C)cc1 | 1 | -4 | . | 7 | -18 | .
CCN(C[C@H]1N[C@@](Cc2ccccc2)(C(=O)OC)[C@H]2C(=O)N(Cc3ccccc3)C(=O)[C@@H]12)S(=O)(=O)c1ccc(C(F)(F)F)cc1 | 1 | -1 | -1 | 23 | 86* | -13
O=C1CN(C(=O)c2ccc(F)c(S(=O)(=O)N3CCOCC3)c2)c2ccccc2N1 | 1 | 0 | . | -1 | 59* | 36
O=C(OCc1ccccc1)c1cn(-c2ccccc2)nc1-c1ccncc1 | 104* | 0 | . | 32 | -9 | .
CN(C)CC(=O)N[C@@H]1C=C[C@H](CC(=O)NCc2ccccc2F)O[C@H]1CO | . | . | 0 | . | . | .
O=C(Nc1cc2ccccc2oc1=O)c1ccccc1 | -1 | 1 | . | -5 | 57* | 63*
Cc1ccc(Cn2ccc(-c3cnc(-c4ccccc4)s3)n2)cc1 | -1 | 0 | -1 | 42 | -78 | .
C=CCn1c(SCn2nnc3ccccc3c2=O)nnc1-c1ccc(F)cc1 | -1 | -1 | 11 | 3 | -7 | .
Cn1nc(Cc2cccc3ccccc23)c(C#N)c1N | 1 | -4 | -1 | -7 | -16 | .
Cc1ccc(CN2C(=O)S/C(=C\c3ccccc3OCC(=O)O)C2=O)cc1 | 2 | -8 | . | -2 | 81* | -15
OC[C@H]1[C@@H](c2ccc(-c3cccnc3)cc2)[C@H]2CN(Cc3ccccn3)CCCCN21 | . | . | 6 | . | . | .
